A short description of experiment [1]: Viability qHTS for spleen associated tyrosine kinase inhibitor (SYKi) naive MV4-11 cells (AID 1963823). Further: nearly all actives have a fitted effect of over 40% in size. The method, boiled down:
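Viability of MV4-11 AML cells lacking prior SYK inhibitor exposure is scored by CellTiter-Glo luminescence following 72 hr compound incubation at 37 C, 5% CO2, seeded at 500 cells per well.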
On the technique in general: In qHTS, concentration-response curves come from the screen itself.

Experiment [2] is described as follows: Viability qHTS for spleen associated tyrosine kinase inhibitor (SYKi) drug resistant MV4-11 cells (AID 1963824). Further: nearly all actives have a fitted effect of over 35% in size. The procedure, abridged:
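SYK inhibitor-resistant MV4-11 AML cells, 500 per well, added to predispensed compounds and incubated 72 hr at 37 C, 5% CO2. Viability measured by CellTiter-Glo luminescence after 10 min at room temperature.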

Results filed as inconclusive are left out. Unmarked numbers belong to inactive results. Active and inactive are the calls of the source. The call rests on the fitted dose curve; in most records, active means well fitted cell-killing curve with a large enough effect; inconclusive means small, poorly fitted or top-dose-only effect, or effect the other way; inactive means no such curve, though single readings can be large or run the other way.
Potency means the concentration at half of the fitted maximal effect.

Regarding `CCCCC[C@H](O)C=C[C@H]1[C@H](O)CC(=O)[C@H]1CC=CCCCC(=O)O`, the Potency is 0.119 µM (active) in experiment [1] and 0.0186 µM (active) in experiment [2].

For `CC(C)=CC/C=C(/C)[C@H]1CC[C@]2(C)[C@@H]1[C@H](O)CC1[C@@]3(C)CC[C@H](O)C(C)(C)[C@@H]3[C@@H](O[C@@H]3O[C@H](CO)[C@@H](O)[C@H](O)[C@H]3O[C@@H]3O[C@@H](C)[C@H](O)[C@@H](O)[C@H]3O)C[C@]12C` (stereo not given in full), the Potency result in experiment [1] and in experiment [2] was “inactive” in each case.

On to `C=C1CCC2(C(=O)OC3OC(CO)C(O)C(O)C3O)CCC3(C)C(=CCC4C5(C)CCC(OC6OC(CO)C(OC7OC(C)C(O)C(O)C7O)C(OC7OCC(O)C(O)C7O)C6O)C(C)(C)C5CCC43C)C2C1` (stereo not given), for which the viability (% of control) in experiment [1] is 89.9% [at 9.25 µM]. Besides, the viability, % of control in experiment [2] was 105% [at 9.25 µM].

As for `CC1(C)CC[C@]2(C(=O)O)CC[C@]3(C)C(=CCC4[C@@]5(C)CC[C@H](O[C@@H]6O[C@H](C(=O)O)[C@@H](O)[C@H](O)[C@H]6O)C(C)(CO)C5CC[C@]43C)C2C1` (stereo not given in full), the Potency result in experiment [1] and in experiment [2] was “inactive” each time.

For the compound `CCOC(=O)COc1ccc2c(c1)C[C@@H](NC[C@H](O)c1cccc(Cl)c1)CC2`, the Potency was 18.4 µM (active) in experiment [1] and 8.2 µM (active) in experiment [2].

As to `CCCC(CCC)C(=O)NCc1ccc2c(cnn2-c2ccccc2OC)c1`, the Potency in experiment [1] is 10.3 µM (active); in experiment [2], 8.2 µM (active).

Turning to `COC1=CC(=O)C[C@@H](C)[C@]12Oc1cc(OC)cc(OC)c1C2=O`, the Potency result in experiment [1] and in experiment [2] was “inactive” throughout.

Turning to `COc1cc2ncc(-c3ccccc3)nc2cc1OC`, the Potency in experiment [1] is 3.66 µM (active); in experiment [2], 4.61 µM (active).

Turning to `CC(=O)/C=C/[C@H]1[C@](C)(O)[C@@H](O)[C@H](OC(C)=O)C2C(C)(C)CCC[C@@]21C` (stereo not given in full), the Potency entry in experiment [1] and in experiment [2] was “inactive” throughout.

In the case of `O=C(/C=C/c1ccc(O)cc1)OCC1=C[C@@H](O)[C@@H]2C=CO[C@@H](O[C@@H]3O[C@H](CO)[C@@H](O)[C@H](O)[C@H]3O)[C@H]12`, the Potency result in experiment [1] and in experiment [2] was “inactive” throughout.

For the compound `CC(CCc1ccc(O)cc1)O[C@@H]1O[C@H](CO[C@@H]2OC(CO)[C@H](O)[C@H]2O)[C@@H](O)[C@H](O)[C@H]1O` (stereo not given in full), the Potency entry in experiment [1] and in experiment [2] was “inactive” in each case.

`COC(=O)C1=CO[C@@H](O[C@@H]2O[C@H](CO)[C@@H](O)[C@H](O)[C@H]2O)[C@@H]2[C@@H](C(=O)OC)[C@@H](O)C(O)[C@H]12` (stereo not given in full): the Potency entry in experiment [1] and in experiment [2] was “inactive” in each case.

As to `C[C@H]1CC[C@@H]2N(C1)C[C@@H]1[C@H]([C@@H](O)[C@H](O)[C@]3(O)[C@H]1C[C@@]14OC5(O)[C@@H](C[C@@H](O)[C@@H]31)[C@]4(C)CC[C@@H]5O)[C@]2(C)O`, the Potency result in experiment [1] and in experiment [2] was “inactive” in each case.

Regarding `C/C1=C\CC(C)(C)/C=C/C/C(C(=O)O)=C/CC1`, the Potency in experiment [1] and in experiment [2] was 23.1 µM (active) throughout.

Turning to `N#CC1C(=O)N=C(c2cc(Cl)ccc2O)C=C1c1cc(OCc2ccccc2)cc(OCc2ccccc2)c1` (stereo not given), the Potency entry in experiment [1] and in experiment [2] was “inactive” throughout.

Take `COC(=O)C1(O)C(OC(C)=O)CCC2C3(CC(c4ccoc4)OC3=O)C(C)=CCC21C(=O)OC` (stereo not given): the Potency result in experiment [1] and in experiment [2] was “inactive” throughout.

For the compound `CC1=C[C@H]2[C@@H](CC1=O)[C@H](C)C[C@H](O)[C@H]2C(C)C`, the Potency entry in experiment [1] and in experiment [2] was “inactive” in each case.

For the compound `C=C1C(=O)O[C@@H]2C[C@@]3(C)CCC[C@H](C)C3=C[C@H]12`, the figures for the Potency in experiment [1] and in experiment [2] were 13 µM (active) and 7.31 µM (active), respectively.

In the case of `C=CC(C)(CC/C=C(\C)CC/C=C(\C)CC(O)/C=C(\C)C(=O)O)O[C@@H]1O[C@H](CO)[C@@H](O)[C@H](O)[C@H]1O[C@@H]1O[C@H](CO)[C@@H](O)[C@H](O)[C@H]1O` (stereo not given in full), the Potency result in experiment [1] and in experiment [2] was “inactive” in each case.

On to `C=C(C)C(=O)O[C@H]1[C@H]2C(=C)C(=O)O[C@@H]2C[C@@H](C)/C=C\C(=O)[C@](C)(O)[C@@H]1OC(C)=O`, for which the Potency entry in experiment [1] and in experiment [2] was “inactive” each time.

Take `Nc1ccc(-c2ccnc(NCCCNC(=O)c3c(Cl)cccc3Cl)n2)cc1`: the Potency in experiment [1] and in experiment [2] was 1.3 µM (active) each time.

`COc1c2c(c(C)c3c1C(=O)OC3)OC1(C)CC(O)C34OC(O)(CCC3(C)C1C2)OC4(C)C` (stereo not given): the Potency entry in experiment [1] and in experiment [2] was “inactive” each time.

`CCS(=O)c1nc(-c2cccc(OCc3ccccc3)c2)cc(C(F)(F)F)n1` (stereo not given): the Potency is 2.91 µM (active) in experiment [1] and 5.8 µM (active) in experiment [2].

As to `C[C@]1(OC(=O)/C=C/c2ccccc2)C[C@@H](O)[C@]2(O)C=CO[C@@H](O[C@@H]3O[C@H](CO)[C@@H](O)[C@H](O)[C@H]3O)[C@@H]21`, the Potency result in experiment [1] and in experiment [2] was “inactive” throughout.

Regarding `C=C1C(=O)O[C@H]2CC(=C)[C@H]3CC[C@@](C)(O)[C@@H]3CC12` (stereo not given in full), the Potency in experiment [1] was 6.51 µM (active); in experiment [2] it was 4.11 µM (active).

Turning to `Cc1cc(C(=O)Nc2cccc(C(=O)Nc3cccc(C(F)(F)F)c3)c2)on1`, the Potency result in experiment [1] and in experiment [2] was “inactive” in each case.

Take `Cc1onc(C(=O)N2CCN(C(c3ccc(Cl)cc3)c3ccc(Cl)cc3)CC2)c1[N+](=O)[O-]`: the Potency in experiment [1] was 4.11 µM (active); in experiment [2], 4.61 µM (active).

As to `CC(O)C(O)/C=C/C=C/C(=O)O[C@@H]1C=C(C(=O)O)[C@](O)(CO)[C@@]2(C)CCCC(C)(C)[C@H]12` (stereo not given in full), the Potency result in experiment [1] and in experiment [2] was “inactive” throughout.

With `CC(=O)O[C@H]1CC[C@@]2(CI)C(=CC[C@@H]3[C@@H]2CC[C@]2(C)[C@@H]([C@H](C)CCCC(C)C)CC[C@@H]32)C1`, the viability (% of control) in experiment [1] was 88.4% [at 9.25 µM]. Also, in experiment [2], the viability, % of control is 83% [at 9.25 µM].

Turning to `CC1C2=CC(=O)OC2(O)CC2C1C(OC(=O)c1ccccc1)C(OC(=O)c1ccccc1)C1(O)C2(C)CCC(O)C1(C)C(=O)O` (stereo not given), the Potency entry in experiment [1] and in experiment [2] was “inactive” each time.

The values above are taken from PubChem BioAssay (NCATS).
